In PubChem BioAssay (NCATS):
Several values for one entry are separate records, joined by “and”; a condition that tells them apart may be missing. Equal entries are not always repeated. Results filed as inconclusive are left out. A call without a number means that no potency is given here. Activity calls are given as the source filed them. The call rests on the fitted dose curve; in most records, active means well fitted inhibition curve with a large enough effect; inconclusive means small, poorly fitted or top-dose-only effect; inactive means flat fitted curve, though single readings scatter.

Target: Voltage-gated inwardly rectifying potassium channel KCNH2 (Homo sapiens) (UniProt Q12809)
Sequence (Q12809 whole entry, looked up): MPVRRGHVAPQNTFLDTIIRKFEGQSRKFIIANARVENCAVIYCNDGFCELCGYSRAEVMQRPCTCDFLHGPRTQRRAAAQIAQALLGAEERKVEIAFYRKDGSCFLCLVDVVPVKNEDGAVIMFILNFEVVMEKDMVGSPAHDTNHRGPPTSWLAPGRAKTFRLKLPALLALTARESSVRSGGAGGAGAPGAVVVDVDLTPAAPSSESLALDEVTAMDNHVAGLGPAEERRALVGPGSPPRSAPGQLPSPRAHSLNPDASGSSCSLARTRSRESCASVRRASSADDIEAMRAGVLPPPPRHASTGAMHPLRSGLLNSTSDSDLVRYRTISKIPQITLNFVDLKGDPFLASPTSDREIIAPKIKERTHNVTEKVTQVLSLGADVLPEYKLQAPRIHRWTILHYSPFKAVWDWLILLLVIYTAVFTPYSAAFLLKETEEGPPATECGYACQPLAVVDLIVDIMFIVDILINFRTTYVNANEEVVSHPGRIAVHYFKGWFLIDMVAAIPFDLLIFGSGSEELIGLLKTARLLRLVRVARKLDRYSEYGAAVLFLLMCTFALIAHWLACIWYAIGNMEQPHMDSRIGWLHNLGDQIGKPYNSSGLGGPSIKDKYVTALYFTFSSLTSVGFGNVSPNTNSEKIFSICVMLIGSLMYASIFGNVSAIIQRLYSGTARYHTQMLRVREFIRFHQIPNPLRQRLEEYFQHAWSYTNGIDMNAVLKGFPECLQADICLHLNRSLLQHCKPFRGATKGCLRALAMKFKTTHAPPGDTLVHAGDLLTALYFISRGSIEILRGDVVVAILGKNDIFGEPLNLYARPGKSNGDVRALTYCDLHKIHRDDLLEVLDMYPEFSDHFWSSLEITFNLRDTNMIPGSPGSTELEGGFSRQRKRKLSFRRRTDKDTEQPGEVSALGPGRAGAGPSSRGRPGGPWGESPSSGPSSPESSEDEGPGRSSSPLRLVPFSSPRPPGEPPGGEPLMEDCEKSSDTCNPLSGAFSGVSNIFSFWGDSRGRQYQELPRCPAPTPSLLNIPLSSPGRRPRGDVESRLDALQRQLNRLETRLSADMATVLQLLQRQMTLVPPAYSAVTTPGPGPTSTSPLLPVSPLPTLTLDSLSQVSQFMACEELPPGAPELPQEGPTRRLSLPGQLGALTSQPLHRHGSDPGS
Test: qHTS Assay for Small Molecule Inhibitors of the Human hERG Channel Activity (AID 588834);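 further: lower thallium flux fluorescence means stronger hERG block; nearly all actives have a fitted effect of over 50% in size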
Details: U2OS BacMam hERG, FluxOR thallium flux fluorescence; series mostly up to 46.1 µM
Summary of the method: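 Kinetic FDSS fluorescence; U2OS + hERG BacMam (~100 virus particles/cell); FluxOR Tl+ flux; ~10 min cpd; AC50 (Hill).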
Potency means the concentration at half of the fitted maximal effect.

| SMILES | Potency |
| --- | --- |
| Oc1c(I)cc(I)c2cccnc12 | inactive |
| CC(=O)OCC(=O)NCCCOc1cccc(CN2CCCCC2)c1 | inactive |
| CC(Cc1cccc(C(F)(F)F)c1)NCCOC(=O)c1ccccc1 (configuration not stated) | 10 µM (active) |
| NCCc1ccn[nH]1 | inactive |
| c1ccc(CNCCNCc2ccccc2)cc1 | inactive |
| CC(=O)Oc1ccc(C(=C2CCCCC2)c2ccc(OC(C)=O)cc2)cc1 | inactive |
| CCCCOc1cc(C(=O)NCCN(CC)CC)c2ccccc2n1 | 4.47 µM (active) |
| CCN(CC)CCOC(=O)C(c1ccccc1)C1CCCCC1 (configuration not stated) | 12.6 µM (active) |
| CN(C)CCCOc1nn(Cc2ccccc2)c2ccccc12 | 5.01 µM (active) |
| OCc1ccccc1O | inactive |
| CCC(=O)c1c(O)cc(O)cc1O | inactive |
| N[C@H](CO)C(=O)O | inactive |
| Nc1ccc(C(=O)Nc2ccccc2N)cc1 | inactive |
| CN1C2CCC1CC(OC(=O)c1c[nH]c3ccccc13)C2 (configuration not stated) | 11.2 µM (active) and 5.62 µM (active) |
| CN1CCC(=C2c3ccccc3Sc3ccccc32)CC1 | 4.47 µM (active) |
| CCCCC(CC)CN=C(N)NC(N)=NCCCCCCN=C(N)NC(N)=NCC(CC)CCCC (configuration not stated) | inactive |
| C[C@]12CCC(=O)C=C1CC[C@H]1[C@@H]3CC[C@](O)(C(=O)CO)[C@@]3(C)C[C@H](O)[C@@]12F | inactive |
| CC1(C)CCC(NC(=O)[C@@H](N)CCC(=O)O)CC1 | inactive |
| CN=C(NC#N)NCCSCc1csc(N=C(N)N)n1 | inactive |
| Cc1ccc(O)c2ncccc12 | inactive |
| O=C(O)CNC(=O)c1ccccc1 | inactive |
| Cc1cccn2c(=O)c(-c3nnn[nH]3)cnc12 | inactive |
